# Laboratory results published in the supplement of paper PMC8728848.
# The sample as a whole holds a higher share of the strongest signals than the screen did.
# Key:
# Test in all cases: glycan array binding signal (z-score within array); higher = stronger binding
# Settings in all cases: glycan notation: IUPAC condensed, linker removed
# [1] = biological target: Fuc(a1-2)Gal(b1-3)GalNAc(a1-3)[Fuc(a1-2)]Gal(b1-4)GlcNAc
# Procedure, shortened: (§1)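 The Consortium for Functional Glycomics database supplied 3228 glycan arrays, of which those lacking an available protein sequence were dropped. The binding signal, a within-array Z-score, was averaged across arrays of the same protein sequence and across linkers. Negative scores can be read as non-binding.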
# [2] = biological target: Fuc(a1-2)Gal(b1-3)GlcNAc(b1-2)Man(a1-3)[Fuc(a1-2)Gal(b1-3)GlcNAc(b1-2)Man(a1-6)]Man(b1-4)GlcNAc(b1-4)GlcNAc
# Procedure, shortened: as §1
# [3] = biological target: Fuc(a1-2)Gal(b1-4)GlcNAc(b1-2)Man(a1-3)[Fuc(a1-2)Gal(b1-4)GlcNAc(b1-2)Man(a1-6)]Man(b1-4)GlcNAc(b1-4)GlcNAc
# Procedure, shortened: as §1
# [4] = biological target: Fuc(a1-2)Gal(b1-4)GlcNAc(b1-3)Gal(b1-4)GlcNAc(b1-3)Gal(b1-4)GlcNAc
# Procedure, shortened: as §1
# [5] = biological target: Fuc(a1-2)Gal6S(b1-3)GlcNAc6S
# Procedure, shortened: as §1
# [6] = biological target: Gal(a1-3)Gal(b1-4)[Fuc(a1-3)]GlcNAc(b1-2)Man(a1-3)[Gal(a1-3)Gal(b1-4)[Fuc(a1-3)]GlcNAc(b1-2)Man(a1-6)]Man(b1-4)GlcNAc(b1-4)GlcNAc
# Procedure, shortened: as §1
# Gal(a1-4)Gal(b1-4)Glc = biological target: Gal(a1-4)Gal(b1-4)Glc
# Procedure, shortened: as §1
# [7] = biological target: Gal(a1-4)Gal(b1-4)GlcNAc(b1-2)Man(a1-3)[Gal(a1-4)Gal(b1-4)GlcNAc(b1-2)Man(a1-6)]Man(b1-4)GlcNAc(b1-4)GlcNAc
# Procedure, shortened: as §1
# Gal(b1-3)Gal(b1-4)GlcNAc = biological target: Gal(b1-3)Gal(b1-4)GlcNAc
# Procedure, shortened: as §1
# [8] = biological target: Gal(b1-3)GalNAc(a1-3)[Fuc(a1-2)]Gal(b1-4)Glc
# Procedure, shortened: as §1
# Gal(b1-4)Glc6S = biological target: Gal(b1-4)Glc6S
# Procedure, shortened: as §1
# [9] = biological target: Gal(b1-4)GlcNAc(b1-2)Man(a1-3)[Gal(b1-4)GlcNAc(b1-2)Man(a1-6)]Man(b1-4)GlcNAc(b1-4)GlcNAc
# Procedure, shortened: as §1
# [10] = biological target: Gal(b1-4)GlcNAc(b1-2)[Gal(b1-4)GlcNAc(b1-4)]Man(a1-3)[Gal(b1-4)GlcNAc(b1-2)Man(a1-6)]Man(b1-4)GlcNAc(b1-4)GlcNAc
# Procedure, shortened: as §1
# [11] = biological target: Gal(b1-4)GlcNAc(b1-2)[Gal(b1-4)GlcNAc(b1-6)]Man(a1-6)[GlcNAc(b1-4)][Gal(b1-4)GlcNAc(b1-2)[Gal(b1-4)GlcNAc(b1-4)]Man(a1-3)]Man(b1-4)GlcNAc(b1-4)[Fuc(a1-6)]GlcNAc
# Procedure, shortened: as §1
# [12] = biological target: Gal(b1-4)GlcNAc(b1-3)Gal(b1-4)GlcNAc(b1-3)Gal(b1-4)GlcNAc(b1-2)Man(a1-3)[Gal(b1-4)GlcNAc(b1-3)Gal(b1-4)GlcNAc(b1-3)Gal(b1-4)GlcNAc(b1-2)Man(a1-6)]Man(b1-4)GlcNAc(b1-4)[Fuc(a1-6)]GlcNAc
# Procedure, shortened: as §1
# [13] = biological target: Gal(b1-4)GlcNAc(b1-3)Gal(b1-4)GlcNAc(b1-3)Gal(b1-4)GlcNAc(b1-2)[Gal(b1-4)GlcNAc(b1-3)Gal(b1-4)GlcNAc(b1-3)Gal(b1-4)GlcNAc(b1-6)]Man(a1-6)[Gal(b1-4)GlcNAc(b1-3)Gal(b1-4)GlcNAc(b1-3)Gal(b1-4)GlcNAc(b1-2)Man(a1-3)]Man(b1-4)GlcNAc(b1-4)[Fuc(a1-6)]GlcNAc
# Procedure, shortened: as §1
# [14] = biological target: Gal(b1-4)GlcNAc(b1-3)Gal(b1-4)GlcNAc(b1-3)Gal(b1-4)GlcNAc(b1-3)Gal(b1-4)GlcNAc(b1-3)Gal(b1-4)GlcNAc(b1-2)[Gal(b1-4)GlcNAc(b1-3)Gal(b1-4)GlcNAc(b1-3)Gal(b1-4)GlcNAc(b1-3)Gal(b1-4)GlcNAc(b1-3)Gal(b1-4)GlcNAc(b1-6)]Man(a1-6)[Gal(b1-4)GlcNAc(b1-3)Gal(b1-4)GlcNAc(b1-3)Gal(b1-4)GlcNAc(b1-3)Gal(b1-4)GlcNAc(b1-3)Gal(b1-4)GlcNAc(b1-2)Man(a1-3)]Man(b1-4)GlcNAc(b1-4)[Fuc(a1-6)]GlcNAc
# Procedure, shortened: as §1
# [15] = biological target: Gal(b1-4)GlcNAc(b1-3)Gal(b1-4)GlcNAc(b1-6)[Gal(b1-3)]GalNAc
# Procedure, shortened: as §1
# [16] = biological target: Gal(b1-4)GlcNAc(b1-3)Gal(b1-4)[Fuc(a1-3)]GlcNAc(b1-3)Gal(b1-4)[Fuc(a1-3)]GlcNAc
# Procedure, shortened: as §1
# [17] = biological target: Gal(b1-4)GlcNAc(b1-3)GalNAc
# Procedure, shortened: as §1
# Gal3S(b1-3)GalNAc = biological target: Gal3S(b1-3)GalNAc
# Procedure, shortened: as §1
# [18] = biological target: Gal3S(b1-3)[Fuc(a1-4)]GlcNAc
# Procedure, shortened: as §1
# [19] = biological target: Gal3S(b1-4)[Fuc(a1-3)]Glc6S
# Procedure, shortened: as §1
# Gal3S4S(b1-4)GlcNAc = biological target: Gal3S4S(b1-4)GlcNAc
# Procedure, shortened: as §1
# Glc(b1-6)Glc = biological target: Glc(b1-6)Glc
# Procedure, shortened: as §1
# [20] = biological target: GlcNAc(a1-4)Gal(b1-4)GlcNAc(b1-3)Gal(b1-4)Glc
# Procedure, shortened: as §1
# GlcNAc(b1-3)Gal = biological target: GlcNAc(b1-3)Gal
# Procedure, shortened: as §1
# [21] = biological target: GlcNAc(b1-3)[GlcNAc(b1-4)][GlcNAc(b1-6)]GlcNAc
# Procedure, shortened: as §1
# [22] = biological target: Man(a1-3)[Man(a1-6)]Man(a1-6)[Man(a1-3)]Man(b1-4)GlcNAc(b1-4)GlcNAc
# Procedure, shortened: as §1
# [23] = biological target: Neu5Ac(a2-3)Gal(b1-3)GlcNAc(b1-2)Man
# Procedure, shortened: as §1
# [24] = biological target: Neu5Ac(a2-3)Gal(b1-3)GlcNAc(b1-3)Gal(b1-3)GlcNAc
# Procedure, shortened: as §1
# [25] = biological target: Neu5Ac(a2-3)Gal(b1-3)GlcNAc(b1-3)GalNAc
# Procedure, shortened: as §1
# [26] = biological target: Neu5Ac(a2-3)Gal(b1-3)GlcNAc(b1-4)Gal(b1-4)Glc
# Procedure, shortened: as §1
# Neu5Ac(a2-3)Gal(b1-4)Glc = biological target: Neu5Ac(a2-3)Gal(b1-4)Glc
# Procedure, shortened: as §1
# [27] = biological target: Neu5Ac(a2-3)Gal(b1-4)GlcNAc(b1-2)Man
# Procedure, shortened: as §1
# [28] = biological target: Neu5Ac(a2-3)Gal(b1-4)GlcNAc(b1-6)GalNAc
# Procedure, shortened: as §1
# Neu5Ac(a2-6)Gal(b1-4)Glc = biological target: Neu5Ac(a2-6)Gal(b1-4)Glc
# Procedure, shortened: as §1
# [29] = biological target: Neu5Ac(a2-6)Gal(b1-4)GlcNAc(b1-2)Man(a1-6)Man(b1-4)GlcNAc(b1-4)GlcNAc
# Procedure, shortened: as §1
# [30] = biological target: Neu5Ac(a2-6)Gal(b1-4)GlcNAc(b1-2)Man(a1-6)[GlcNAc(b1-2)Man(a1-3)]Man(b1-4)GlcNAc(b1-4)GlcNAc
# Procedure, shortened: as §1
# [31] = biological target: Neu5Ac(a2-6)Gal(b1-4)GlcNAc(b1-3)[Neu5Ac(a2-6)Gal(b1-4)GlcNAc(b1-6)]GalNAc
# Procedure, shortened: as §1
# [32] = biological target: Neu5Ac(a2-8)Neu5Ac(a2-8)Neu5Ac(a2-3)[GalNAc(b1-4)]Gal(b1-4)Glc
# Procedure, shortened: as §1
# [33] = biological target: Neu5Gc(a2-3)Gal(b1-4)[Fuc(a1-3)]GlcNAc
# Procedure, shortened: as §1
# [34] = biological target: Neu5Gc(a2-6)Gal(b1-4)GlcNAc
# Procedure, shortened: as §1
# [35] = biological target: Neu5Gc(a2-8)Neu5Gc(a2-3)Gal(b1-4)GlcNAc
# Procedure, shortened: as §1
binder,measurement,setting,value
"GroEL (Clostridium difficile), Q18CT5 (protein) MAKEIKFSEETRRALEAGVNKLADTVKVTLGPKGRNVILDKKFGSPLITNDGVTIAKEIELEDRFENMGAQLVKEVATKTNDVAGDGTTTATVLAQAIIREGLKNVTAGANPILLRKGIQKAVTVAVEELKNQSRIVETQEAISQVASISAGDEEVGKLIAEAMEIVGKDGVITVEESQTMNTELDAVEGMQFDRGFVSAYMVTDVDKMEAVLNDPYILITDKKISNIQELLPVLEQIVQQGKKLLIIAEDVEGEALSTLVVNKLRGTFDVVAVKAPGFGDRRKEMLQDIAILTGAQVISEELGYDLKEADLSMLGRASSVKVTKESTTIVDGSGDKKAIEDRVTQIKHQVEQTTSDFDREKLMERLAKLAGGVAVVKVGAATEVELKERKLRIEDALNATRAAVEEGIVAGGGTAFVSVIPAIGTLIESLEGEVKLGAQIVKKALEEPLRQIAINAGLEGAVIVQNVVNSEAETGFDALNEKYVNMIEAGIVDPTKVSRSALQNAASIASTFLTTEAAVADLPEKEDAGMPGMGGGMPGMM",glycan array binding signal (z-score),[1],-0.541
same,glycan array binding signal (z-score),[2],3.73
same,glycan array binding signal (z-score),[3],2.28
same,glycan array binding signal (z-score),[4],0.143
same,glycan array binding signal (z-score),[5],-0.399
same,glycan array binding signal (z-score),[6],-0.924
same,glycan array binding signal (z-score),Gal(a1-4)Gal(b1-4)Glc,2.58
same,glycan array binding signal (z-score),[7],0.083
same,glycan array binding signal (z-score),Gal(b1-3)Gal(b1-4)GlcNAc,-0.843
same,glycan array binding signal (z-score),[8],3.31
same,glycan array binding signal (z-score),Gal(b1-4)Glc6S,0.425
same,glycan array binding signal (z-score),[9],0.454
same,glycan array binding signal (z-score),[10],2.79
same,glycan array binding signal (z-score),[11],-1
same,glycan array binding signal (z-score),[12],0.085
same,glycan array binding signal (z-score),[13],3.44
same,glycan array binding signal (z-score),[14],1.02
same,glycan array binding signal (z-score),[15],2.77
same,glycan array binding signal (z-score),[16],-1.13
same,glycan array binding signal (z-score),[17],-0.517
same,glycan array binding signal (z-score),Gal3S(b1-3)GalNAc,2.59
same,glycan array binding signal (z-score),[18],-0.243
same,glycan array binding signal (z-score),[19],3.51
same,glycan array binding signal (z-score),Gal3S4S(b1-4)GlcNAc,-0.674
same,glycan array binding signal (z-score),Glc(b1-6)Glc,3.22
same,glycan array binding signal (z-score),[20],0.659
same,glycan array binding signal (z-score),GlcNAc(b1-3)Gal,0.995
same,glycan array binding signal (z-score),[21],-0.786
same,glycan array binding signal (z-score),[22],3.99
same,glycan array binding signal (z-score),[23],-0.056
same,glycan array binding signal (z-score),[24],-0.917
same,glycan array binding signal (z-score),[25],0.139
same,glycan array binding signal (z-score),[26],2.65
same,glycan array binding signal (z-score),Neu5Ac(a2-3)Gal(b1-4)Glc,0.753
same,glycan array binding signal (z-score),[27],0.243
same,glycan array binding signal (z-score),[28],-0.601
same,glycan array binding signal (z-score),Neu5Ac(a2-6)Gal(b1-4)Glc,0.455
same,glycan array binding signal (z-score),[29],-0.426
same,glycan array binding signal (z-score),[30],-0.085
same,glycan array binding signal (z-score),[31],-1.37
same,glycan array binding signal (z-score),[32],-0.254
same,glycan array binding signal (z-score),[33],-0.437
same,glycan array binding signal (z-score),[34],1.41
same,glycan array binding signal (z-score),[35],-0.482
